AmpC no deterg – AmpC beta-lactamase inhibition without detergent. Potency, µM (doses to about 57.1 µM), inactives show at the top dose activity change, negative = inhibition, usual class: inhibitors. AmpC nitrocefin hydrolysis, absorbance 480 nm, 0.0001% Triton. P00811. AID 485341. 330,000 compounds, 0.52% hits;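 further: potency means the concentration at half of the fitted maximal effect; plate controls were no compound for no effect and no enzyme for full effect; nearly all actives have a fitted effect of over 20% in size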
Target sequence (P00811 whole entry, looked up): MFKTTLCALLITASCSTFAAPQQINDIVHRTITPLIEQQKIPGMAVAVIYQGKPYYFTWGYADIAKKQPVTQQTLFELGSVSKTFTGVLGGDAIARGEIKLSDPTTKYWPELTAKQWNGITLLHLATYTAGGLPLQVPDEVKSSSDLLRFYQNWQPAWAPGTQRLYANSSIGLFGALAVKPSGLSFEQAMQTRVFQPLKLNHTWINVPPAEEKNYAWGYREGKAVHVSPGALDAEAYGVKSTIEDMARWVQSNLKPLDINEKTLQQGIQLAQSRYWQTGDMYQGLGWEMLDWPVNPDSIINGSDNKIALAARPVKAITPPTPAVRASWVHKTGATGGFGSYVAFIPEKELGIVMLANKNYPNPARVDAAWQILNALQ
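AmpC (5.3 nM in the dispensed reagent) in 20 mM phosphate pH 7.0 with 0.01% (detergent screen) or 0.0001% Triton X-100 was preincubated with compounds for 15 min at room temperature. Nitrocefin was then added from an 800 uM solution, and hydrolysis was followed at 480 nm.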
SARS PLP yeast – inhibitors of SARS-CoV papain-like protease in yeast | S. cerevisiae expressing SARS-CoV PLpro, growth rescue | Potency, µM (top dose mostly 32.9 µM), for the others: top-dose activity, positive = growth rescue, actives largely listed as activators | 330,000 compounds, 0.19% hits; calls by dose curve; further: potency means the concentration at half of the fitted maximal effect; 0% is about no effect; nearly all actives have a fitted effect of over 55% in size
AmpC inh detg – inhibitors of E. coli AmpC beta-lactamase with detergent; AmpC hydrolysis of nitrocefin, absorbance 480 nm, 0.01% Triton; 370,000 compounds, 0.041% hits; Potency, µM (series often up to 114 µM), for inactives: at the top dose activity change, negative = inhibition, hits mostly inhibitors;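 further: potency means the concentration at half of the fitted maximal effect; 0% = no-compound wells and -100% = no-enzyme wells; nearly all actives have a fitted effect of over 25% in size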
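AmpC (5.3 nM in the dispensed reagent) in 20 mM phosphate pH 7.0 with 0.01% (detergent screen) or 0.0001% Triton X-100 was preincubated with compounds for 15 min at room temperature. Nitrocefin was then added from an 800 uM solution, and hydrolysis was followed at 480 nm.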
AMA1 RON2 block – inhibitors of Plasmodium falciparum AMA1-RON2 interaction; AID 720542; 360,000 compounds, 0.2% hits; Potency, µM (doses to about 58.2 µM), for inactives: at the top dose activity change, negative = inhibition, most hits filed as inhibitors; AlphaScreen AMA1-biotinylated RON2 peptide binding;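 further: potency means the concentration at half of the fitted maximal effect; 0% = vehicle wells and -100% = peptide control; nearly all actives have a fitted effect of over 45% in size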
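AMA1 (3D7) with his tag at 25 nM final met compounds first, then biotinylated RON2 peptide at 25 nM; detection used donor plus acceptor beads, 10 µg/mL apiece, read by AlphaScreen after 30 min at room temperature.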
Cycloheximide cs – affects cycloheximide protein synthesis inhibition readout, counter-screen | cell reporter, cycloheximide protein synthesis inhibition counterscreen | max response, % | 300,000 compounds, 12% hits | AID 2314; in the data active means max response mostly above about 13%, no sharp cut-off; inactive means mostly below about 14%; further: read at 38.3 µM for the half of the compounds with a filed dose; 0% is about no effect
Shiga toxin inh – inhibitors of Shiga toxin in Vero cells; Vero cells, Shiga toxin protein synthesis inhibition reporter; inhibition, % at 38.7 µM; 290,000 compounds, 9.2% hits; AID 2315; in the data active means inhibition mostly above about 28%, no sharp cut-off; inactive means mostly below about 43%; further: 0% is about no effect
The depositor's hits bear a star; ? = inconclusive; . = no result shown; + = active, no number; [ ] = remark or other dose. Shown is part of a subset that was picked to be rich in hits. Unless noted, the call rests on the fitted dose curve; in most records, active means well fitted curve in the direction sought with a large enough effect; inconclusive means small, poorly fitted or top-dose-only effect, or another doubt; inactive means no such curve, though single readings can be large; an effect the other way counts as inactive or inconclusive.

SMILES | AmpC no deterg | SARS PLP yeast | AmpC inh detg | AMA1 RON2 block | Cycloheximide cs | Shiga toxin inh
CC1CCCC(C)N1c1nnc(NC(=O)Cn2c(=O)oc3ccccc32)s1 (centres undefined) | 10µM* | 19% | 0% | 25% | -3 | 5
Cc1ccnc(NC(=O)c2ccc3c(c2)OCO3)c1 | -8% | -3% | 9% | -18% | 25* | 66*
O=C1CN(C(=O)COC(=O)CCc2ccccc2)c2ccccc2N1 | -14% | 0% | . | 8% | . | .
CC(C)C(=O)Nc1ccc2nn(-c3ccc(F)cc3)nc2c1 | -15% | -1% | -12% | 6% | 28* | 46*
O=C(N/N=C\c1ccc(Sc2ccccn2)o1)c1cccc(F)c1 | -49% | -7% | -11% | 16% | 18* | 62
O=C(N/C(=C/c1ccccc1)C(=O)N1CCCCC1)c1ccccc1 | -10% | -3% | -1% | -7% | 96* | 51*
COc1ccnc(Oc2ccc(C)cc2C)c1C#N | -4% | ? | ? | 24% | 18* | 11
O=C(Oc1cccc2cccnc12)c1ccc2c(c1)OCCO2 | 6% | -18% | ? | 97% | 70* | 84*
CCOC(=O)N1CCC(NC(=O)c2oc3c(F)cccc3c2C)CC1 | 70% | 3% | 0% | -7% | 65* | 62*
CNC(=O)C[C@H]1C(=O)N(CCc2ccccc2)C[C@@H]1Cc1ccccc1 | . | . | . | -4% | . | .
Oc1ccccc1-c1nnco1 | . | . | . | 0% | . | .
O=C(NCC1CCCO1)c1csc2c1CCCC2 (centres undefined) | 0% | -1% | -12% | 8% | 40* | 31
CCCCn1c(N)c(N(CC(C)C)C(=O)CN2C(=O)C3CCCCC3C2=O)c(=O)[nH]c1=O (centres undefined) | -30% | 4% | ? | -12% | . | .
Oc1cccc2ccc(/C=C/c3ccccc3Cl)nc12 | -30% | -5% | 3% | 103% | 40* | 72*
Cc1c(/C=N/NC(=O)c2cccnc2)cc(C#N)n1C | 0%[2.29 µM] | 0% | -2% | 7% | 7 | 36
CCc1cc2cc(C(=O)Nc3ccc(F)cc3)sc2s1 | -6% | 3% | ? | -7% | 30* | 76*
Fc1cccc(Cc2c(C3CCCCC3)nc3ccc(Cl)cn23)c1 | . | . | . | -17% | . | .
O=C1c2ccccc2C(=O)c2cc(S(=O)(=O)Nc3ccccc3)ccc21 | 28µM* | 4% | -12% | -30% | 2 | -12
COc1cc2[nH]c3c(=O)n(N)c(=O)[nH]c3c2cc1OC | -5% | -2% | 1% | 9% | -2 | -7
O=C(COc1ccccc1[N+](=O)[O-])Nc1ccc(-c2nc3ccccc3s2)cc1 | . | . | 18% | . | . | .
Cc1cc(Cl)ccc1OCC(=O)OCC(=O)NC1CCCC1 | 7% | -10% | -1% | 1% | . | .
COCCCN=Cc1c(-c2ccccc2)[nH]n(-c2nc3ccccc3s2)c1=O | 111% | -1% | 8% | -24% | 16* | 42
Cc1cc(C)n(CCNC(=O)[C@H]2O[C@@H](n3ccc(N)nc3=O)[C@H](O)[C@@H]2O)n1 | . | . | . | 9% | . | .
O=Cc1cn(-c2ccccc2)nc1-c1ccc(F)cc1 | -6% | 4% | -17% | 9% | + | 16
O=C(O)c1cnn(-c2nc(-c3ccc(Cl)c(Cl)c3)cs2)c1C(F)(F)F | -21% | -8% | -4% | -14% | 19* | 35
CCCCCc1ccc(-c2ccc(C(=O)Oc3ccc(C(=O)OC)cc3)cc2)nc1 | . | . | 10% | . | . | .
C=CCSc1cc(C)nc2c(-c3ccccc3)c(C)nn12 | 31% | 1% | -4% | 31% | 25* | 13
CN1CCN(C(=O)CN(Cc2ccc(Cl)cc2)S(C)(=O)=O)CC1 | -14% | 6% | -16% | 1% | 4 | -1
